# The supplement of paper PMC10037445
# In all, about 2,900 compounds were measured (“NF-kB SEAP reporter activity, fold change vs agonist alone”: median about 0.99, highest 2% from about 2.6 on). The entries come from a sample that favours the highest values as a whole.
# Tests used:
# RAW-Dual [1] = test: NF-kB SEAP reporter activity, fold change vs agonist alone; higher = enhanced NF-kB activity; conditions: cytotoxicity flag (confluency mask): not cytotoxic
# Procedure, shortened: (§1)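 After 50 nL of library stock was delivered by pin tool to RAW-Dual macrophages (50,000 cells/well, DMEM, 384-well plates), a PRR agonist was added 1 h later and the plates were kept at 37 °C, 5% CO2. Twenty hours later, IRF was read from supernatant by QuantiLuc luminescence and NF-κB by QuantiBlue absorbance at 620 nm. Reporter activity is stated as fold change over agonist-alone wells. Wells with IncuCyte confluency under 70% of agonist controls in both mask sets were counted as cytotoxic.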
# RAW-Dual [2] = test: NF-kB SEAP reporter activity, fold change vs agonist alone; cytotoxicity flag (confluency mask): not cytotoxic; higher = enhanced NF-kB activity
# Procedure, shortened: as §1
# [3] = agonist: ODN 1826 (TLR9) 0.5 ug/mL
# [4] = agonist: Pam2CSK4 (TLR2/6) 0.1 ug/mL
# [5] = agonist: Pam3CSK4 (TLR2/1) 0.1 ug/mL
# [6] = library stock concentration (final ~1000-fold dilution): 10 mM, agonist: Imiquimod (TLR7) […]
# [7] = library stock concentration (final ~1000-fold dilution): 10 mM, agonist: MPLA (TLR4) […]
# [8] = library stock concentration (final ~1000-fold dilution): 10 mM water, agonist: Imiquimod (TLR7) […]
# [9] = library stock concentration (final ~1000-fold dilution): 10 mM water, agonist: MPLA (TLR4) […]
compound,measurement,setting,value
C=C1CCC(O)CC1=CC=C1CCCC2(C)C1CCC2C(C)CCCC(C)C (stereo unspecified),NF-kB SEAP reporter activity,"RAW-Dual [1]; library stock concentration (final ~1000-fold dilution): 1 mM, agonist: Imiquimod (TLR7) […]",1.17
same,NF-kB SEAP reporter activity,"RAW-Dual [1]; library stock concentration (final ~1000-fold dilution): 1 mM, agonist: MPLA (TLR4) […]",0.651
O=C(O)CCN1C(=O)C(=Cc2ccc(-c3ccc([N+](=O)[O-])cc3)o2)SC1=S (library stock concentration (final ~1000-fold dilution): 10 mM),NF-kB SEAP reporter activity,RAW-Dual [2]; agonist: LPS (TLR4) 0.1 ug/mL,0.807
same,NF-kB SEAP reporter activity,RAW-Dual [2]; [3],0.649
same,NF-kB SEAP reporter activity,RAW-Dual [2]; [4],0.104
same,NF-kB SEAP reporter activity,RAW-Dual [2]; [5],0.296
O=C(O)CCN1C(=O)C(=Cc2ccc(-c3ccc([N+](=O)[O-])cc3)o2)SC1=S,NF-kB SEAP reporter activity,RAW-Dual [1]; [6],0.675
same,NF-kB SEAP reporter activity,RAW-Dual [1]; [7],0.731
COc1ccc(-c2ccc3c(N4CCOCC4)nc(N4CC(C)OC(C)C4)nc3n2)cc1CO (stereo unspecified) (library stock concentration (final ~1000-fold dilution): 10 mM),NF-kB SEAP reporter activity,RAW-Dual [2]; agonist: LPS (TLR4) 0.1 ug/mL,0.793
same,NF-kB SEAP reporter activity,RAW-Dual [2]; [3],0.836
same,NF-kB SEAP reporter activity,RAW-Dual [2]; [4],0.365
same,NF-kB SEAP reporter activity,RAW-Dual [2]; [5],0.707
COc1ccc(-c2ccc3c(N4CCOCC4)nc(N4CC(C)OC(C)C4)nc3n2)cc1CO (stereo unspecified),NF-kB SEAP reporter activity,RAW-Dual [1]; [6],0.91
same,NF-kB SEAP reporter activity,RAW-Dual [1]; [7],0.935
CCc1nn(CCCN2CCN(c3cccc(Cl)c3)CC2)c(=O)n1CCOc1ccccc1.Cl (library stock concentration (final ~1000-fold dilution): 10 mM),NF-kB SEAP reporter activity,RAW-Dual [2]; agonist: LPS (TLR4) 0.1 ug/mL,0.981
same,NF-kB SEAP reporter activity,RAW-Dual [2]; [3],0.799
same,NF-kB SEAP reporter activity,RAW-Dual [2]; [4],0.822
same,NF-kB SEAP reporter activity,RAW-Dual [2]; [5],0.646
O=c1n(CCCN2CCN(c3cccc(Cl)c3)CC2)nc2ccccn12 (library stock concentration (final ~1000-fold dilution): 10 mM),NF-kB SEAP reporter activity,RAW-Dual [2]; agonist: LPS (TLR4) 0.1 ug/mL,2.72
same,NF-kB SEAP reporter activity,RAW-Dual [2]; [3],1.65
same,NF-kB SEAP reporter activity,RAW-Dual [2]; [4],1.15
same,NF-kB SEAP reporter activity,RAW-Dual [2]; [5],1.22
O=c1n(CCCN2CCN(c3cccc(Cl)c3)CC2)nc2ccccn12,NF-kB SEAP reporter activity,RAW-Dual [1]; [6],2.36
same,NF-kB SEAP reporter activity,RAW-Dual [1]; [7],2.42
Cl.O=c1n(CCCN2CCN(c3cccc(Cl)c3)CC2)nc2ccccn12 (library stock concentration (final ~1000-fold dilution): 2 mM),NF-kB SEAP reporter activity,RAW-Dual [2]; agonist: LPS (TLR4) 0.1 ug/mL,1.15
same,NF-kB SEAP reporter activity,RAW-Dual [2]; [3],1.04
same,NF-kB SEAP reporter activity,RAW-Dual [2]; [4],1.1
same,NF-kB SEAP reporter activity,RAW-Dual [2]; [5],1.37
Cl.O=c1n(CCCN2CCN(c3cccc(Cl)c3)CC2)nc2ccccn12,NF-kB SEAP reporter activity,"RAW-Dual [1]; library stock concentration (final ~1000-fold dilution): 2 mM, agonist: Imiquimod (TLR7) […]",1.05
same,NF-kB SEAP reporter activity,"RAW-Dual [1]; library stock concentration (final ~1000-fold dilution): 2 mM, agonist: MPLA (TLR4) […]",1.08
CCc1nn(CCCN2CCN(c3cccc(Cl)c3)CC2)c(=O)n1CCOc1ccccc1.Cl,NF-kB SEAP reporter activity,RAW-Dual [1]; [7],0.878
COc1nc(N)nc2c1ncn2C1OC(CO)C(O)C1O (stereo unspecified),NF-kB SEAP reporter activity,RAW-Dual [1]; [6],0.924
same,NF-kB SEAP reporter activity,RAW-Dual [1]; [7],0.994
COc1nc(N)nc2c1ncn2C1OC(CO)C(O)C1O (stereo unspecified) (library stock concentration (final ~1000-fold dilution): 10 mM),NF-kB SEAP reporter activity,RAW-Dual [2]; agonist: LPS (TLR4) 0.1 ug/mL,1.43
same,NF-kB SEAP reporter activity,RAW-Dual [2]; [3],0.996
same,NF-kB SEAP reporter activity,RAW-Dual [2]; [4],1.08
same,NF-kB SEAP reporter activity,RAW-Dual [2]; [5],1.23
CCOc1ccc(CC2NC(=O)CCSSCC(C(=O)N3CCCC3C(=O)NC(CCCN)C(=O)NCC(N)=O)NC(=O)C(CC(N)=O)NC(=O)C(C(C)O)NC(=O)C(C(C)CC)NC2=O)cc1 (stereo unspecified),NF-kB SEAP reporter activity,RAW-Dual [1]; [8],0.981
same,NF-kB SEAP reporter activity,RAW-Dual [1]; [9],1.06
CCOc1ccc(CC2NC(=O)CCSSCC(C(=O)N3CCCC3C(=O)NC(CCCN)C(=O)NCC(N)=O)NC(=O)C(CC(N)=O)NC(=O)C(C(C)O)NC(=O)C(C(C)CC)NC2=O)cc1 (stereo unspecified) (library stock concentration (final ~1000-fold dilution): 10 mM water),NF-kB SEAP reporter activity,RAW-Dual [2]; agonist: LPS (TLR4) 0.1 ug/mL,1.22
same,NF-kB SEAP reporter activity,RAW-Dual [2]; [3],1.15
same,NF-kB SEAP reporter activity,RAW-Dual [2]; [4],1.22
same,NF-kB SEAP reporter activity,RAW-Dual [2]; [5],1.02
COc1cc2c(cc1OC)C(=O)C(CC1CCN(Cc3ccccc3)CC1)C2.Cl (stereo unspecified) (library stock concentration (final ~1000-fold dilution): 10 mM water),NF-kB SEAP reporter activity,RAW-Dual [2]; agonist: LPS (TLR4) 0.1 ug/mL,1.35
same,NF-kB SEAP reporter activity,RAW-Dual [2]; [3],1.16
same,NF-kB SEAP reporter activity,RAW-Dual [2]; [4],1.28
same,NF-kB SEAP reporter activity,RAW-Dual [2]; [5],1.29
COc1cc2c(cc1OC)C(=O)C(CC1CCN(Cc3ccccc3)CC1)C2.Cl (stereo unspecified),NF-kB SEAP reporter activity,RAW-Dual [1]; [8],0.84
same,NF-kB SEAP reporter activity,RAW-Dual [1]; [9],1.08
CC(C)CC(NC(=O)C(Cc1ccccc1)CC(O)C(Cc1ccccc1)NC(=O)OC(C)(C)C)C(=O)NC(Cc1ccccc1)C(N)=O (stereo unspecified),NF-kB SEAP reporter activity,RAW-Dual [1]; [6],0.843
same,NF-kB SEAP reporter activity,RAW-Dual [1]; [7],1.02
CC(C)CC(NC(=O)C(Cc1ccccc1)CC(O)C(Cc1ccccc1)NC(=O)OC(C)(C)C)C(=O)NC(Cc1ccccc1)C(N)=O (stereo unspecified) (library stock concentration (final ~1000-fold dilution): 10 mM),NF-kB SEAP reporter activity,RAW-Dual [2]; agonist: LPS (TLR4) 0.1 ug/mL,1.25
same,NF-kB SEAP reporter activity,RAW-Dual [2]; [3],0.998
same,NF-kB SEAP reporter activity,RAW-Dual [2]; [4],0.929
same,NF-kB SEAP reporter activity,RAW-Dual [2]; [5],0.958
COC(=O)NC(C(=O)NC(Cc1ccccc1)C(O)CN(Cc1ccc(-c2ccccn2)cc1)NC(=O)C(NC(=O)OC)C(C)(C)C)C(C)(C)C.O=S(=O)(O)O (stereo unspecified),NF-kB SEAP reporter activity,RAW-Dual [1]; [6],2.01
same,NF-kB SEAP reporter activity,RAW-Dual [1]; [7],1.56
COC(=O)NC(C(=O)NC(Cc1ccccc1)C(O)CN(Cc1ccc(-c2ccccn2)cc1)NC(=O)C(NC(=O)OC)C(C)(C)C)C(C)(C)C (stereo unspecified),NF-kB SEAP reporter activity,RAW-Dual [1]; [7],0.961
COC(=O)NC(C(=O)NC(Cc1ccccc1)C(O)CN(Cc1ccc(-c2ccccn2)cc1)NC(=O)C(NC(=O)OC)C(C)(C)C)C(C)(C)C.O=S(=O)(O)O (stereo unspecified) (library stock concentration (final ~1000-fold dilution): 10 mM),NF-kB SEAP reporter activity,RAW-Dual [2]; agonist: LPS (TLR4) 0.1 ug/mL,1.54
same,NF-kB SEAP reporter activity,RAW-Dual [2]; [3],2.67
same,NF-kB SEAP reporter activity,RAW-Dual [2]; [4],1.47
same,NF-kB SEAP reporter activity,RAW-Dual [2]; [5],1.68
COC(=O)NC(C(=O)NC(Cc1ccccc1)C(O)CN(Cc1ccc(-c2ccccn2)cc1)NC(=O)C(NC(=O)OC)C(C)(C)C)C(C)(C)C (stereo unspecified) (library stock concentration (final ~1000-fold dilution): 10 mM),NF-kB SEAP reporter activity,RAW-Dual [2]; agonist: LPS (TLR4) 0.1 ug/mL,1.03
same,NF-kB SEAP reporter activity,RAW-Dual [2]; [3],1.02
same,NF-kB SEAP reporter activity,RAW-Dual [2]; [4],1.11
same,NF-kB SEAP reporter activity,RAW-Dual [2]; [5],0.79
CC(C)C1=CC2=CCC3C(C)(C(=O)O)CCCC3(C)C2CC1 (stereo unspecified) (library stock concentration (final ~1000-fold dilution): 10 mM),NF-kB SEAP reporter activity,RAW-Dual [2]; agonist: LPS (TLR4) 0.1 ug/mL,0.876
same,NF-kB SEAP reporter activity,RAW-Dual [2]; [3],0.965
same,NF-kB SEAP reporter activity,RAW-Dual [2]; [4],1.03
same,NF-kB SEAP reporter activity,RAW-Dual [2]; [5],0.83
CC(C)C1=CC2=CCC3C(C)(C(=O)O)CCCC3(C)C2CC1 (stereo unspecified),NF-kB SEAP reporter activity,RAW-Dual [1]; [7],1.07
